According to PubChem BioAssay (NCATS):
Values joined by “and” are separate entries in the source; they are usually repeats but may differ in a detail not shown here. Equal entries are not always repeated. Records with an inconclusive call do not appear. Active and inactive are the calls of the source. Calls follow the shape of the dose curve; as a rule, active = well fitted inhibition curve with a large enough effect; inconclusive = small, poorly fitted or top-dose-only effect; inactive = flat fitted curve, though single readings scatter.

Test: Primary qHTS for inhibitors of nuclear receptor binding SET domain protein 2 (NSD2) in an isogenic RCH-ACV NSD2 p.E1099K mutant (9B) (AID 1645876); also: nearly all actives have a fitted effect of over 70% in size
Conditions: RCH-ACV (leukaemia line) NSD2 E1099K (9B) viability, CellTiter-Glo, 72 h; series mostly up to 44.9 µM; activity change, negative = viability loss: at the top concentration
% is scaled to controls: 0 for no effect and ±100 for the full control effect; potency is read from the fitted curve at half-maximal effect.

Row | SMILES | Potency | activity change, negative = viability loss | outcome
1 | Cc1ccc(S(=O)(=O)c2ccc([N+](=O)[O-])o2)cc1 | 649 nM (active) |  | 
2 | C[C@]12C[C@@H](O)[C@@H]3C[C@@]1(O[C@@H]1O[C@H](CO)[C@@H](O)[C@H](O)[C@H]1O)[C@]3(COC(=O)c1ccccc1)C(=O)O2 |  | 3.74% [at 17.3 µM] (inactive) | 
3 | CC(=O)N[C@H]1[C@H](O[C@H]2CC[C@@]3(C)C(CC[C@]4(C)C3CC=C3[C@@H]5CC(C)(C)CC[C@]5(C(=O)OC5OCC(O)C(O)C5O)CC[C@]34C)C2(C)C)O[C@H](COC2OC(C)C(O)C(OC3OC(C)C(O)C(O)C3O)C2O)[C@@H](O)[C@@H]1O (some centres not stated) |  |  | inactive [at 9.23 µM]
4 | CC(C)(C)c1ccc(S(=O)(=O)Nc2ccc(Cl)cc2C(=O)c2cc[n+]([O-])cc2)cc1 |  | -7.56% (inactive) | 
5 | O=C1NC(Cc2c[nH]c3ccccc23)C(=O)NC1Cc1cnc[nH]1 (configuration not stated) |  | 1.08% (inactive) | 
6 | CC1(C)CCCC2(C)C=C(C(=O)O)C(O)CC12 (configuration not stated) |  | -2.6% (inactive) | 
7 | C/C=C(/COC(=O)/C(C)=C/C)C(=O)OC(CC)c1ccc(OC)c(OC)c1 (configuration not stated) |  |  | inactive
8 | C=C(C)C1Cc2cc(C(=O)OC3OC(CO)C(O)C(O)C3O)ccc2O1 (configuration not stated) |  | 0.682% (inactive) | 
9 | COC(=O)C1=CO[C@@H](O[C@@H]2O[C@H](CO)[C@@H](O)[C@H](O)[C@H]2O)C2C1C(=O)C[C@H]2C (some centres not stated) |  | 3.73% (inactive) | 
10 | C[C@@H]1C[C@H]2O[C@@H]2/C=C\C=C\C(=O)Cc2c(Cl)c(O)cc(O)c2C(=O)O1 | 488 nM (active) and 640 nM (active) |  | 
11 | CCN1CCN(Cc2ccc(NC(=O)c3ccc(C)c(NC(=O)c4cncc(-c5cccs5)c4)c3)cc2C(F)(F)F)CC1 | 45.9 nM (active) and 166 nM (active) |  | 
12 | COc1cc(O)c2c(c1)C1=C[C@H](O)[C@@H](O)C[C@]1(C)OC2=O |  | -4.53% (inactive) | 
13 | CC1CCC23COC(=O)C2=CC(O)CC3C1(C)CCC1=CC(O)OC1=O (configuration not stated) |  |  | inactive
14 | O=C(OC[C@@]1(O)CO[C@@H](O[C@H]2[C@H](Oc3ccc(O)cc3)O[C@H](CO)[C@@H](O)[C@@H]2O)[C@@H]1O)c1ccc(O)cc1 |  | 4.39% [at 17.3 µM] (inactive) | 
15 | O=C(O)Cc1cn(C2OCC(O)C(O)C2O[C@@H]2O[C@H](CO)[C@@H](O)[C@H](O)[C@H]2O)c2ccccc12 (some centres not stated) |  | 4.89% [at 17.3 µM] (inactive) | 
16 | CCCCC1CCN(CCCC(=O)c2ccccc2C)CC1 | 20500 nM (active) |  | 

Row | SMILES | Potency | activity change, negative = viability loss | outcome
17 | C/C1=C\CC[C@]2(C)O[C@@H]2[C@H](O)[C@H](C(C)C)[C@H](OC(=O)/C=C/c2ccccc2)C1 |  | -17.9% (inactive) | 
18 | CN(C)CCCCC(=O)Nc1ccc(NC(=S)NC(=O)c2ccc(C(C)(C)C)cc2)cc1 | 1830 nM (active) |  | 
19 | CC1(C)CC2C(C1)C(C)(O)C13CC1(COC3=O)C2O (configuration not stated) |  | -16.8% (inactive) | 
20 | CN[C@@H]1[C@H](O[C@H]2[C@H](O[C@@H]3[C@@H](O)[C@H](O)[C@@H](N=C(N)N)[C@H](O)[C@H]3N=C(N)N)O[C@@H](C)[C@]2(O)C=O)O[C@@H](CO)[C@H](O)[C@H]1O | inactive |  | 
21 | CC1=C(C(=O)O)/C(=C\CO[C@@H]2O[C@H](CO)[C@@H](O)[C@H](O)[C@H]2O)C(OC(=O)/C=C/c2ccc(O)cc2)C1 (some centres not stated) |  | -5.98% [at 17.3 µM] (inactive) | 
22 | C/C(=C\CCC(C)CCO)C(=O)OC1(C)CCC2C(C(=O)O)=COC(OC3OC(CO)C(O)C(O)C3O)C21 (configuration not stated) |  | -0.0528% [at 17.3 µM] (inactive) | 
23 | Nc1nc(Nc2ccc(S(N)(=O)=O)cc2)n(C(=S)Nc2c(F)cccc2F)n1 |  | -7.88% (inactive) | 
24 | CCOc1ccc2nc(SCCN3CCOCC3)[nH]c2c1 |  | -12.4% (inactive) | 
25 | CC1(C(=O)O)CCCC2(C)C3=CCC4CC3(CCC12)CC4CO (configuration not stated) |  | -13.3% (inactive) | 
26 | CC[C@H](C)[C@H](NC(=O)[C@H]([C@@H](C)CC)N(C)C(C)=O)C(=O)N[C@H](C(=O)N[C@@H](CC(C)C)C(=O)[C@@]1(C)CO1)[C@@H](C)O | 12.9 nM (active) |  | 
27 | O=C1CCC(=O)N(O)CCCCCNC(=O)CCC(=O)N(O)CCOCCNC(=O)CCC(=O)N(O)CCCCCN1 |  | -15.9% [at 17.3 µM] (inactive) | 
28 | COc1ccc(/C=C\C(=O)O)c(O[C@@H]2O[C@H](CO)[C@@H](O)[C@H](O)[C@H]2O)c1 |  | -1.73% (inactive) | 
29 | COC(=O)c1ccccc1O[C@@H]1O[C@H](CO)[C@@H](O)[C@H](O)[C@H]1O[C@@H]1O[C@@H](C)[C@H](O)[C@@H](O)[C@H]1O |  |  | inactive [at 17.3 µM]
30 | CC1CC(C(O)C(C)(C)O)OC2CC3(C)C4(C)CCC5C(C)(C)C(=O)CCC5(C)C4CCC3(O)C12O (configuration not stated) |  | -0.669% [at 17.3 µM] (inactive) | 
31 | CC(C)(O)c1ccc2c(c1)C(O)C[C@H]1[C@](C)(C(=O)O)CCC[C@]21C (some centres not stated) |  | 3.23% (inactive) | 
32 | CC(=O)C12OC(C)(C)OC1CC1C3CCC4=CC(=O)C=CC4(C)C3(F)C(O)CC12C (configuration not stated) |  | -33.8% (inactive) | 
